OPRM1-OPRD1 ag: OPRM1-OPRD1 heterodimerization agonism | P35372+P41143 | cells, luminescence | activation, % at 9.3 µM | hit rate 0.3% among 340,000 | AID 504326; in the data active = activation above about 18%;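 also: 0% = vehicle-treated cells and 100% = reference agonist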
m5-HT2A agonist: activates the mouse 5-HT2A serotonin receptor; P35363; CHO-K1 mHTR2A beta-arrestin complementation, luminescence; percent of 30 µM serotonin response; activation, % at 7.6 µM; hit rate 0.66% among 360,000; AID 624169;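 active = activation above a run cutoff, the mean activation of all tested compounds plus 3 SD, cut at about 14% in these data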;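 also: 0% = plate median of compound wells and 100% = 30 µM serotonin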
Target sequence (P35363 whole entry, looked up): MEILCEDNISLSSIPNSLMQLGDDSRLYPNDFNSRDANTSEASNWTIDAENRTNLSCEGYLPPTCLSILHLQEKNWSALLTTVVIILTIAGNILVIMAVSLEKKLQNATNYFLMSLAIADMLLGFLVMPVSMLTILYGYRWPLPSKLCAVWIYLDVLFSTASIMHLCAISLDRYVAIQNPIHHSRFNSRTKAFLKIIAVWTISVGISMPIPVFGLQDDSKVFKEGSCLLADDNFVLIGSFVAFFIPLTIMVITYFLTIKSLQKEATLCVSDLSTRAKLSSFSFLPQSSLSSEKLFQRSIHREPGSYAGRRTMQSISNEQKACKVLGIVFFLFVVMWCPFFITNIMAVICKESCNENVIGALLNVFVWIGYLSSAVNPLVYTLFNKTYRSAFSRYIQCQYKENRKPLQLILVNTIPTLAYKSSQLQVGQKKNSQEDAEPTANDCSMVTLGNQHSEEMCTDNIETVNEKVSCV
MOR-DOR inv ag: inverse agonist of human OPRM1-OPRD1 heterodimerization | P35372+P41143 | cell-based MOR-DOR heterodimer luminescence, inverse agonism | inhibition, % at 9.3 µM | hit rate 0.21% among 340,000 | AID 504357; in the data active = inhibition above about 22%, passing the limit was not always enough;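 also: 0% = cells with DMSO and 100% = wells without cells with DMSO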
HTR5A inv ctr: counter-screen for OPRM1-OPRD1 inverse agonists: human HTR5A inverse agonism; inhibition, % at 9.3 µM; AID 504634; HTR5A cell line, luminescence; P47898; hit rate 0.083% among 340,000; in the data active = inhibition mostly above about 23%, no sharp cut-off; inactive = mostly below about 18%;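 also: 0% = cells with DMSO and 100% = no-cell wells with DMSO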
HTR5A ag ctr: activates human HTR5A in OPRM1-OPRD1 agonist counter-screen | P47898 | HTR5A agonist assay, luminescence, cell-based | activation, % at 9.3 µM | hit rate 0.61% among 340,000 | AID 504692; in the data active = activation mostly above about 9.5%, no sharp cut-off; inactive = mostly below about 7.6%;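 also: 0% = cells with vehicle only and 100% = reference agonist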
OPRM1 ag: counter-screen for mouse HTR2A agonists: human mu opioid receptor agonists; shares compounds with m5-HT2A agonist; U2OS OPRM1 beta-arrestin PathHunter, luminescence; DMSO 0%, DAMGO 9.3 µM 100%; activation, % at 9.3 µM; hit rate 5.3% among 2,300;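 active = mean activation above the mean of DMSO-only wells plus 3 SD, cut at about 0.5% in these data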
HTR2A ag conf: mouse HTR2A agonism confirmed | activation, % at 7.6 µM | CHO-K1 PathHunter beta-arrestin recruitment, luminescence; DMSO 0%, 30 µM serotonin 100% | hit rate 19% among 2,300 | shares compounds with m5-HT2A agonist;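 active = mean activation across triplicates above the hit threshold derived in the original primary screen, cut at about 15% in these data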
* hit, by the source's call; . = no result given. Compounds with a hit are over-represented: about 1.6% of the library has one in this group of screens.

SMILES | OPRM1-OPRD1 ag | m5-HT2A agonist | MOR-DOR inv ag | HTR5A inv ctr | HTR5A ag ctr | OPRM1 ag | HTR2A ag conf
CC(C)(C)OC(=O)NCCCCCc1cn([C@@H](CO)C(=O)NCCCCCCCCCCC(=O)N2CCN(C(=O)OC(C)(C)C)CC2)nn1 | 3 | 15* | -15 | 4 | -1 | 0 | 19*
CC(=O)Nc1ccc(C(=O)N2CCCCC2c2cc(C(=O)Nc3ccccc3Cl)no2)cc1 (stereo not drawn) | . | -7 | . | . | . | . | .
CCOC(=O)C1(C)CCCCCN1C(=O)c1ccc(OC)cc1 (stereo not drawn) | . | 16* | . | . | . | -1 | -4
CN(Cc1ccccc1)C(=O)c1ccc2sc([C@@H]3O[C@H](CO)[C@H](O)[C@H](O)[C@H]3O)nc2c1 | . | 21* | . | . | . | 0 | 1
CC(=O)Nc1ccc(S(=O)(=O)N2CCN(C(=O)Cc3ccccc3)CC2)cc1 | -2 | 17* | 12 | 1 | 4 | 0 | -2
CCn1c(=S)[nH]c2c(=O)n(C)c(=O)n(C)c21 | 1 | 17* | -7 | 3 | -1 | 0 | 3
CCN(CC)C(=O)Cn1cc(C(=O)C(=O)N2CCN(C)CC2)c2ccccc21 | -1 | 16* | 7 | -19 | 1 | -1 | 0
CCC(C)n1c(SCC(=O)NCc2ccco2)nnc1-c1cccc(S(=O)(=O)N2CCOCC2)c1 (stereo not drawn) | -2 | 15* | 8 | -1 | 1 | -1 | -1
CCCc1ccc(C(O)c2ncc(-c3cccc(C)c3)[nH]2)cc1 (stereo not drawn) | . | -1 | . | . | . | . | .
COc1ccc(NC(=O)CCCNC(=O)c2ccc(Cl)cc2)cc1S(=O)(=O)N1CCOCC1 | -5 | 15* | 20 | -14 | 4 | -1 | -2
Cc1ccc(CNC(=O)C2CC(=O)OC23CCCC3)c(C)c1 (stereo not drawn) | -2 | 16* | 10 | -8 | 7 | 0 | 1
C/C=C/C(=O)OCC(=O)Nc1nc2ccc(C)cc2s1 | 1 | 26* | -4 | -20 | 7 | -1 | -4
COc1ccc2nc(NC(=O)c3ccoc3C)sc2c1 | 4 | 23* | -22 | -7 | 0 | -1 | -5
Cc1cc(=O)n2c(nc3ccccc32)s1 | . | 8 | . | . | . | . | .
COc1ccc(C(CNC(=O)c2ccc(NS(=O)(=O)c3ccc(F)c(C)c3)cc2)N2CCCC2)cc1 (stereo not drawn) | -3 | -8 | 11 | -1 | 0 | . | .
CC(=O)OC1C=CCC2C(=O)c3cccc(O)c3C(O)C12 (stereo not drawn) | 3 | 17* | -13 | 7 | -2 | 0 | 0
CN(Cc1ccc(Cl)cc1Cl)C(=O)Cc1ccc(S(=O)(=O)N2CCOCC2)s1 | . | 8 | . | . | . | . | .
COc1ccc(-c2c(C#N)c(SCc3c(C)noc3C)nc3c2C(=O)CC(C)(C)C3)cc1 | 0 | 18* | -2 | 2 | -5 | -1 | -3
O=C(c1ccccc1)N1N=C(c2cccs2)CC1c1ccccc1O (stereo not drawn) | 16 | 11 | -83 | 4 | 14 | . | .
CC1CCN(C(=O)COC(=O)c2cccc(S(=O)(=O)N3CCOCC3)c2)CC1 | . | -13 | . | . | . | . | .
CCCCN(C(=O)CCC(=O)Nc1cc(C)on1)C(C(=O)NC1CCCC1)c1cccc(OC)c1 (stereo not drawn) | 0 | 14* | -1 | -21 | 7 | -1 | -5
Cn1c(NNC(=O)c2ccccc2F)cc(=O)n(C)c1=O | -4 | 4 | 23 | 26 | 0 | . | .
COc1cccc(COC(=O)C(Cc2ccccc2)NC(=O)c2ccco2)c1 (stereo not drawn) | . | 17* | . | . | . | 0 | 9
Cc1ccc([C@H]2C[C@H](O)[C@@H](n3cc(COC(=O)c4ccccc4)nn3)CN2C(=O)c2cccs2)cc1 | . | 2 | . | . | . | . | .
Cc1c(C(=O)Nc2ccc(S(=O)(=O)N3CCOCC3)cc2)cccc1[N+](=O)[O-] | -2 | 19* | 11 | 1 | 0 | 0 | 1
SMILES | OPRM1-OPRD1 ag | m5-HT2A agonist | MOR-DOR inv ag | HTR5A inv ctr | HTR5A ag ctr | OPRM1 ag | HTR2A ag conf
COc1ccc([C@H]2CC(=O)C=C(c3cccc(OC)c3)C2)cc1 | -2 | -1 | 13 | 14 | 7 | . | .
N#CC(C(O)c1ccccc1)N1CCOCC1 (stereo not drawn) | . | 6 | . | . | . | . | .
CC(C)N(C)c1ncnc2c1ncn2[C@H]1CN(Cc2ccc(Cl)cc2)C[C@@H](CO)O1 | . | 2 | . | . | . | . | .
Cc1nn(-c2ccc(Cl)cc2)c(=O)c2ccccc12 | -3 | -2 | 17 | 10 | -4 | . | .
Cc1ccc(SCc2cc(=O)[nH]c(N3CCN(Cc4ccccc4)CC3)n2)cc1 | -4 | 18* | 16 | 20 | 1 | -1 | 12
CCOc1ccccc1N(CC(=O)N1CCN(Cc2ccccc2)CC1)S(=O)(=O)c1ccccc1 | . | 0 | . | . | . | . | .
C=CCC1(CC=C)CCCN1C(=O)c1ccc2oc(CCCC)nc2c1 | . | 4 | . | . | . | . | .
CC(C)[C@H](NC(=O)c1nn(Cc2ccccc2)c(=O)c2ccccc12)C(=O)O | 0 | -2 | -3 | 3 | -1 | . | .
Cc1cccc(CN2CCN(C3CN(Cc4ccc(F)cc4)S(=O)(=O)C3)CC2)c1 (stereo not drawn) | . | 18* | . | . | . | -1 | 1
c1ccc(COc2cccc(CN3CCN(c4ccccn4)CC3)c2)cc1 | 8 | 36* | -46 | 1 | 0 | -1 | 93*
CCC(C)Nc1nc(-c2cccc(OC)c2O)nc2ccccc12 (stereo not drawn) | 5 | 59* | -28 | -13 | 4 | 0 | 33*
CCN(CC(=O)Nc1ccc(C#N)cc1)CC(=O)Nc1ccc2c(c1)OCCO2 | . | -4 | . | . | . | . | .
CC(C)(C)OC(=O)NCCCC[C@@H](C(=O)N1CCN(C(=O)OC(C)(C)C)CC1)n1cc(CCC(=O)O)nn1 | -2 | -6 | 9 | -15 | 1 | . | .
COc1cc(OC)c2c(C)cc(=O)oc2c1C(CCN1CCN(c2ccccc2)CC1)c1ccc2c(c1)OCO2 (stereo not drawn) | -1 | 21* | 4 | 24 | -10 | -1 | 72*
C#CCOCCOCCOCCNc1nc(N2CCOCC2)nc(N2CCN(C(=O)CCCCCCCCCCNC(=O)[C@@H](CCC(=O)O)n3cc(CCCCCN)nn3)CC2)n1 | 0 | 15* | 2 | -38 | 1 | -1 | -2
Cc1cccc(Oc2coc3cc(OC(=O)c4cncc(Br)c4)ccc3c2=O)c1 | 4 | 1 | -18 | 8 | -1 | . | .
CC1(Oc2ccccc2-c2ccn[nH]2)CCN(Cc2ccc(OC(F)(F)F)cc2)C1 (stereo not drawn) | . | -3 | . | . | . | . | .
Cc1cccc(NC(=O)C2CC(=O)OC23CCCCC3)c1 (stereo not drawn) | -2 | -3 | 12 | 0 | 1 | . | .
COc1ccccc1NC(=O)c1ccc(-c2ccc(Br)cc2)o1 | -1 | 31* | 4 | -1 | 1 | 0 | -3
COc1cc(C)nc(Oc2ccc(=O)n(C)n2)n1 | -3 | 15* | 14 | -7 | 3 | 0 | -1
O=C(c1ccco1)N1CCN(c2nc3ccsc3c(=O)s2)CC1 | -3 | 42* | 15 | 9 | -3 | -1 | 9
Cc1cc2nc(-c3ccc(Cl)cc3)c(CC3CCCCC3)n2c(C)c1Br | . | 5 | . | . | . | . | .
CC(C)C[C@@H]1COc2cc(N3CCC[C@H]3CO)ccc2S(=O)(=O)N1 | . | 6 | . | . | . | . | .
CNC[C@H](O)c1ccc(O)c(O)c1 | 3 | 50* | -18 | 15 | -1 | 0 | 165*
